# Laboratory results: PubChem BioAssay (NCI)
# Compounds without any hit were thinned out: in the full panel of roughly 83,000, 20% have a hit.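 Activity criterion: percent growth below 10, measured after cells in 96-well plates were exposed to a single compound concentration for 48 hours.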 Values without a mark were called inactive. Active and inactive are the calls of the source.
# What was measured:
# Assay in all cases: NCI-60 one-dose screen, 48 h (100 = growth as untreated, 0 = no growth, -100 = all killed)
# Conditions in all cases: 10 µM unless noted
# [1] = tested on: NCI-H23 lung
# [2] = tested on: NCI-H226 lung
# [3] = tested on: NCI-H322M lung
# [4] = tested on: HOP-62 NSCLC
# [5] = tested on: NCI-H460 lung
# [6] = tested on: NCI-H522 lung
# [7] = tested on: A549/ATCC NSCLC
# [8] = tested on: 786-0 renal
# [9] = tested on: COLO 205 colon
# [10] = tested on: DU-145 prostate
# [11] = tested on: K-562 leukemia
# [12] = tested on: MALME-3M melanoma
# [13] = tested on: MDA-MB-231 breast
# [14] = tested on: RXF 393 renal
# [15] = tested on: SF-268 CNS
# [16] = tested on: SF-295 CNS
# [17] = tested on: SF-539 CNS
# [18] = tested on: UACC-257 melanoma
# [19] = tested on: M14 melanoma
Compound,growth [1],growth [2],growth [3] [%],growth [4],growth [5],growth [6],growth [7] [%],growth [8],growth [9],growth [10],growth [11],growth [12],growth [13],growth [14],growth [15],growth [16],growth [17],growth [18],growth [19]
CCN1C(=O)N(CC)C2C1NN=c1s/c(=C\c3ccco3)c(=O)n12 (configuration not stated),37.3%,60%,42.5,28.2%,12.9%,-9.98% (active),25,25%,-19.8% (active),3.04% (active),11.5%,55.8%,43%,-2.28% (active),44%,8.2% (active),-1.22% (active),63%,5.24% (active)
O=C(CCl)Nc1cc(O)c2c(c1)C(=O)c1cccc(O)c1C2=O,-45% (active),-20.6% (active),59,-100% (active),-43.5% (active),-89% (active),91,-71.5% (active),-81.5% (active),-82.5% (active),-46.2% (active),-72.9% (active),-27.7% (active),-67.1% (active),-49.5% (active),61.7%,-32.3% (active),5.96% (active),-33.2% (active)
N/C(=C\C(=O)n1nc(-c2ccccc2)cc1N)c1ccccc1,58.3%,73.4%,65.4,64%,36%,-22.3% (active),55.1,65%,41.6%,58.2%,25.6%,42.6%,51.5%,77.2%,63.8%,44.5%,59.4%,58.3%,31.6%
CCN1C(=O)N(CC)C2C1N=C(SC)N2/N=C/C=C/c1ccccc1OC (configuration not stated),21.9%,34.8%,31.7,25.2%,6.18% (active),-32.8% (active),17.7,14.5%,-48.9% (active),5.61% (active),6.68% (active),31.9%,21.2%,11%,23.5%,10.6%,-4.87% (active),55.3%,4.55% (active)
N/N=C(\C(=N\N)c1ccccc1)c1ccccc1,98.8%,88.2%,94.6,91.7%,108%,86.6%,101,97.6%,108%,113%,111%,88%,111%,118%,103%,105%,103%,107%,96.6%
COc1cc(C2CC(c3ccccc3)=NN2C=O)ccc1Oc1ccnc2cc(Cl)ccc12 (configuration not stated),36.7%,46.6%,100,74.2%,73.8%,42.7%,56,79.9%,101%,77.9%,51.1%,52.7%,74.6%,98.9%,65.6%,43.3%,79.8%,31.6%,54.9%
O=C(c1ccccc1)C1OC1C(=O)c1ccccc1 (configuration not stated),3.63% (active),61.1%,75.4,21%,64.1%,8.93% (active),70.4,15.1%,27.6%,1.5% (active),9.28% (active),30.5%,25.9%,2.72% (active),39.5%,72.8%,24.5%,40.2%,17.3%
CC(C)N(C(=S)SSC(=S)N(C(C)C)C(C)C)C(C)C,101%,109%,108,104%,110%,75.7%,95.9,101%,112%,109%,73.3%,101%,119%,120%,103%,101%,108%,93.4%,101%
